The record followed here is PubChem BioAssay (NCI).

Some test systems named below: SR leukemia; RPMI-8226 leukemia; OVCAR-8 ovarian; OVCAR-5 ovarian; OVCAR-4 ovarian; SK-OV-3 ovarian; IGROV1 ovarian; OVCAR-3 ovarian; HS 578T breast; NCI/ADR-RES ovarian; T-47D breast; BT-549 breast; MDA-MB-435 melanoma; SW-620 colon; MCF7 breast; HCT-116 colon; HCC-2998 colon; KM12 colon.
Assay in all cases: NCI-60 one-dose screen, 48 h (100 = growth as untreated, 0 = no growth, -100 = all killed)
Conditions in all cases: 10 µM unless noted

The structures appear in SMILES notation. The panel holds about 83,000 compounds, 20% with a hit somewhere; the sample as a whole holds those more often.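 The test compound was applied at a single concentration to cells in 96-well plates for 48 hours, and percent growth was recorded.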 Activity calls are given as the source filed them. Rule for the calls: active = growth percent below 10; inactive = the rest.

With `COc1cccc(NC(=O)Cn2cc(CN3CCN(c4ccnc5cc(Cl)ccc45)CC3)nn2)c1`, the growth with SR leukemia was 97.2% (inactive); in the experiment on RPMI-8226 leukemia, 48% (inactive); in the experiment with OVCAR-8 ovarian, 83.2% (inactive); in the experiment on OVCAR-5 ovarian it was 93.5% (inactive); in the experiment on OVCAR-4 ovarian, 85.9% (inactive); in the experiment with SK-OV-3 ovarian it was 74% (inactive). Also, the growth is 84.9% (inactive) in the experiment on IGROV1 ovarian; 101% (inactive) with OVCAR-3 ovarian; 80.8% (inactive) with HS 578T breast; 94.7% (inactive) with NCI/ADR-RES ovarian; 70.7% (inactive) in the experiment with T-47D breast; 77.2% (inactive) in the experiment with BT-549 breast. In addition, the growth was 96.7% (inactive) in the experiment with MDA-MB-435 melanoma; 88.8% (inactive) in the experiment with SW-620 colon; 86.7% (inactive) in the experiment with MCF7 breast; 97% (inactive) in the experiment with HCT-116 colon; 93% (inactive) with HCC-2998 colon; 78.4% (inactive) in the experiment with KM12 colon.

On to `Cc1cc2c(O)c(-c3cccc(Cl)c3)c3sc(=O)oc3c2cc1C`, for which the growth with SR leukemia was 18.6% (inactive); with RPMI-8226 leukemia it was 12.1% (inactive); with OVCAR-8 ovarian, 41.9% (inactive); in the experiment on OVCAR-5 ovarian, 106% (inactive); in the experiment on OVCAR-4 ovarian, 13.4% (inactive); in the experiment on SK-OV-3 ovarian, 59.4% (inactive). The growth was 41% (inactive) in the experiment with IGROV1 ovarian; 18.6% (inactive) in the experiment with OVCAR-3 ovarian; 48.2% (inactive) in the experiment with HS 578T breast; 56.3% (inactive) in the experiment on NCI/ADR-RES ovarian; 14.8% (inactive) in the experiment on T-47D breast; 58.8% (inactive) with BT-549 breast. The growth in the experiment with MDA-MB-435 melanoma is 28.9% (inactive); with SW-620 colon, 35% (inactive); in the experiment on MCF7 breast it was 26.3% (inactive); in the experiment on HCT-116 colon it was 18.1% (inactive); in the experiment with HCC-2998 colon it was 73.1% (inactive); in the experiment with KM12 colon, 64.3% (inactive).

`CCN(CC)CCOc1ccc(C(=C(C)c2ccc(Cl)cc2)c2ccc(OCCN(CC)CC)cc2)cc1`: the growth is -54.4% (active) in the experiment with SR leukemia; -49.8% (active) with RPMI-8226 leukemia; -47.1% (active) in the experiment on OVCAR-8 ovarian; -84.1% (active) in the experiment with OVCAR-5 ovarian; -62.1% (active) in the experiment on OVCAR-4 ovarian; -79.9% (active) in the experiment with SK-OV-3 ovarian. Besides, the growth with IGROV1 ovarian was -86.9% (active); in the experiment with OVCAR-3 ovarian it was -70.5% (active); with HS 578T breast, -52.5% (active); in the experiment with NCI/ADR-RES ovarian it was -68.2% (active); with T-47D breast, -66.4% (active); in the experiment on BT-549 breast it was -50.6% (active). For the same molecule, the growth was -95.1% (active) with MDA-MB-435 melanoma; -75.6% (active) with SW-620 colon; -76.5% (active) with MCF7 breast; -94.1% (active) in the experiment on HCT-116 colon; -91.2% (active) with HCC-2998 colon; -79% (active) in the experiment with KM12 colon.

For the molecule `COc1cc(/C=C/C(=O)c2cccc(Nc3nc(Nc4ccccc4)nc(Nc4ccccc4)n3)c2)cc(OC)c1OC`, the growth in the experiment on SR leukemia is 22.4% (inactive); in the experiment with RPMI-8226 leukemia, -63.1% (active); in the experiment on OVCAR-8 ovarian it was 27.2% (inactive); with OVCAR-5 ovarian it was 78.8% (inactive); with OVCAR-4 ovarian, 67.4% (inactive); with SK-OV-3 ovarian, 90.3% (inactive). In addition, the growth was 37.3% (inactive) with IGROV1 ovarian; 44.9% (inactive) in the experiment with OVCAR-3 ovarian; 50.3% (inactive) in the experiment on HS 578T breast; 40.6% (inactive) with NCI/ADR-RES ovarian; 42.2% (inactive) with T-47D breast; 64.2% (inactive) with BT-549 breast. Moreover, the growth with MDA-MB-435 melanoma was 68.8% (inactive); in the experiment on SW-620 colon it was 35.4% (inactive); in the experiment on MCF7 breast, 22.9% (inactive); with HCT-116 colon, 15.1% (inactive); with HCC-2998 colon, 16.7% (inactive); with KM12 colon it was 52.7% (inactive).

`O=C(O)c1[nH]c(=O)[nH]c(=O)c1[N+](=O)[O-]`: the growth is 70.9% (inactive) in the experiment on SR leukemia; 112% (inactive) in the experiment with RPMI-8226 leukemia; 101% (inactive) with OVCAR-8 ovarian; 126% (inactive) in the experiment on OVCAR-5 ovarian; 122% (inactive) with OVCAR-4 ovarian; 116% (inactive) with SK-OV-3 ovarian. In addition, the growth is 133% (inactive) with IGROV1 ovarian; 134% (inactive) in the experiment on OVCAR-3 ovarian; 106% (inactive) in the experiment on HS 578T breast; 103% (inactive) with NCI/ADR-RES ovarian; 109% (inactive) in the experiment with T-47D breast; 107% (inactive) with BT-549 breast. The growth in the experiment with MDA-MB-435 melanoma is 106% (inactive); in the experiment with SW-620 colon, 109% (inactive); in the experiment with MCF7 breast it was 98.8% (inactive); in the experiment with HCT-116 colon it was 100% (inactive); in the experiment on HCC-2998 colon, 99.2% (inactive); in the experiment on KM12 colon, 115% (inactive).

As for `Cc1cnc(C(=O)NNc2nc3sc4c(c3c(=O)n2C)C(C)CCC4)cn1` (configuration not stated), the growth in the experiment with SR leukemia was 12.2% (inactive); with RPMI-8226 leukemia, 9.06% (active); in the experiment with OVCAR-8 ovarian, 5.29% (active); in the experiment on OVCAR-5 ovarian, 2.46% (active); with OVCAR-4 ovarian, -14.7% (active); with SK-OV-3 ovarian, 11.9% (inactive). Further, the growth is -18.6% (active) in the experiment with IGROV1 ovarian; -2.78% (active) in the experiment with OVCAR-3 ovarian; 34.2% (inactive) in the experiment with HS 578T breast; 1.29% (active) with NCI/ADR-RES ovarian; -7.99% (active) in the experiment with T-47D breast; 25.8% (inactive) in the experiment on BT-549 breast. In addition, the growth is 7.05% (active) with MDA-MB-435 melanoma; 10.2% (inactive) with SW-620 colon; -12% (active) in the experiment on MCF7 breast; 3.75% (active) in the experiment on HCT-116 colon; 29.5% (inactive) in the experiment with HCC-2998 colon; 6.33% (active) with KM12 colon.

With `N#Cc1c(-c2cccs2)cc(-c2cccnc2)[nH]c1=O`, the growth in the experiment with SR leukemia is 95.9% (inactive); in the experiment on RPMI-8226 leukemia, 98.6% (inactive); with OVCAR-8 ovarian, 97.9% (inactive); in the experiment with OVCAR-5 ovarian, 96.9% (inactive); with OVCAR-4 ovarian, 118% (inactive); in the experiment on SK-OV-3 ovarian it was 97.2% (inactive). Further, the growth with IGROV1 ovarian is 108% (inactive); in the experiment with OVCAR-3 ovarian, 104% (inactive); in the experiment with HS 578T breast, 102% (inactive); in the experiment with NCI/ADR-RES ovarian it was 103% (inactive); in the experiment with T-47D breast, 103% (inactive); in the experiment with BT-549 breast it was 102% (inactive). The growth in the experiment with MDA-MB-435 melanoma was 102% (inactive); in the experiment with SW-620 colon, 101% (inactive); in the experiment with MCF7 breast, 92.4% (inactive); in the experiment with HCT-116 colon, 104% (inactive); with HCC-2998 colon it was 114% (inactive); with KM12 colon it was 106% (inactive).

Consider `O=C(Nn1c2c(sc1=Nc1ccccc1)C(=O)c1ccccc1C2=O)c1cc2ccc1CCc1ccc(cc1)CC2`, for which the growth in the experiment on SR leukemia was 61.1% (inactive); in the experiment with RPMI-8226 leukemia, 75.2% (inactive); in the experiment on OVCAR-8 ovarian, 62.2% (inactive); with OVCAR-5 ovarian it was 110% (inactive); with OVCAR-4 ovarian it was 69.4% (inactive); in the experiment with SK-OV-3 ovarian, 76.3% (inactive). Besides, the growth was 48.8% (inactive) with IGROV1 ovarian; 64.8% (inactive) in the experiment on OVCAR-3 ovarian; 78.9% (inactive) in the experiment on HS 578T breast; 70.2% (inactive) in the experiment with NCI/ADR-RES ovarian; 71.1% (inactive) in the experiment with T-47D breast; 67.9% (inactive) with BT-549 breast. Moreover, the growth in the experiment on MDA-MB-435 melanoma is -72.5% (active); with SW-620 colon it was 75.9% (inactive); in the experiment on MCF7 breast, 45.6% (inactive); in the experiment with HCT-116 colon it was 60.9% (inactive); in the experiment on HCC-2998 colon, 86.8% (inactive); with KM12 colon it was 78.8% (inactive).

In the case of `COc1ccc(C2=Nc3c/c(=C\c4c(O)[nH]c5ccc(Cl)cc45)ccc3=N2)cc1`, the growth was 2.44% (active) in the experiment with SR leukemia; 22.7% (inactive) in the experiment on RPMI-8226 leukemia; 51.7% (inactive) in the experiment on OVCAR-8 ovarian; 82.9% (inactive) with OVCAR-5 ovarian; 64.2% (inactive) in the experiment with OVCAR-4 ovarian; 64.6% (inactive) in the experiment with SK-OV-3 ovarian. For the same molecule, the growth is 75.3% (inactive) in the experiment on IGROV1 ovarian; 32.7% (inactive) with OVCAR-3 ovarian; 41.8% (inactive) in the experiment with HS 578T breast; 12.7% (inactive) with NCI/ADR-RES ovarian; 53.7% (inactive) with T-47D breast; 35.3% (inactive) in the experiment on BT-549 breast. The growth in the experiment with MDA-MB-435 melanoma was -68.5% (active); with SW-620 colon, 5.99% (active); with MCF7 breast it was 0.287% (active); with HCT-116 colon, 33.6% (inactive); in the experiment on HCC-2998 colon it was 35.5% (inactive); with KM12 colon it was 17.1% (inactive).
